# Laboratory results: the supplement of paper PMC9694430
# Structures can show the parent of a compound that is named as a salt.
# Key:
# Assay in all cases: thermal shift delta Tm vs DMSO control; higher = stronger stabilization (binding)
# Settings in all cases: 12.5 µM; protein concentration 2 µM
# LOC_OS02G45750-cb003 = test system: LOC_OS02G45750-cb003
# Procedure, shortened: (§1)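 Heating from 25°C to 95°C at 0.05°C/s, fluorescence was recorded for 19.5 μl wells of 2 μM E. coli-expressed, purified rice kinase domain in 100 mM potassium phosphate pH 7.5, 150 mM NaCl, 10% glycerol and 5 × SYPRO Orange with compound in DMSO. Boltzmann fits gave melting temperatures for this differential scanning fluorimetry assay. The shift reported is the mean of three replicates against the DMSO-only protein.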
# LOC_OS02G54510-cb004 = test system: LOC_OS02G54510-cb004
# Procedure, shortened: as §1
# LOC_OS03G04050-cb001 = test system: LOC_OS03G04050-cb001
# Procedure, shortened: as §1
# LOC_OS03G12390-cb001 = test system: LOC_OS03G12390-cb001
# Procedure, shortened: as §1
# LOC_OS03G27990-cb004 = test system: LOC_OS03G27990-cb004
# Procedure, shortened: as §1
# LOC_OS03G50450-cb001 = test system: LOC_OS03G50450-cb001
# Procedure, shortened: as §1
# LOC_OS03G50810-cb003 = test system: LOC_OS03G50810-cb003
# Procedure, shortened: as §1
# LOC_OS04G35114-cb001 = test system: LOC_OS04G35114-cb001
# Procedure, shortened: as §1
# LOC_OS04G38480-cb003 = test system: T1, LOC_OS04G38480-cb003
# T1 sequence (whole entry): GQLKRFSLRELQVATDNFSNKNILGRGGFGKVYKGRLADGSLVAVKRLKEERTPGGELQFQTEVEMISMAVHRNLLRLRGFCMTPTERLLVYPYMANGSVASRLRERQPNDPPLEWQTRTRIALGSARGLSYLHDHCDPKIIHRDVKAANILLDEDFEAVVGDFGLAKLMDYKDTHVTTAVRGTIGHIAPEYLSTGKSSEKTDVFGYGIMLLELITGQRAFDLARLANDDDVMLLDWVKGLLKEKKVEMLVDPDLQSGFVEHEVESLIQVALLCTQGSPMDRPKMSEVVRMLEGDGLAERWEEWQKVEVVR
# Procedure, shortened: as §1
# LOC_OS04G41100-cb001 = test system: T2, LOC_OS04G41100-cb001
# T2 sequence (whole entry): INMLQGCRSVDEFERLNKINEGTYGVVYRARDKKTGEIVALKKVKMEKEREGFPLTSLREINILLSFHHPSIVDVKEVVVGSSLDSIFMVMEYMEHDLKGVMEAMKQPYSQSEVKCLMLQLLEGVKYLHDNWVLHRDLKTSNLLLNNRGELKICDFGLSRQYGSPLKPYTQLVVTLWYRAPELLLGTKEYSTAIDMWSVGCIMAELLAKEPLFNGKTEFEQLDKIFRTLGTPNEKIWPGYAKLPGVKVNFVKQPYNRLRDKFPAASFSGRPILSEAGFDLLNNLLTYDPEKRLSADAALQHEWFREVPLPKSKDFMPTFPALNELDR
# Procedure, shortened: as §1
# 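Further: purified Escherichia coli-expressed rice kinase domain construct.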
Structure (SMILES),thermal shift delta Tm (LOC_OS02G45750-cb003) [°C],thermal shift delta Tm (LOC_OS02G54510-cb004) [°C],thermal shift delta Tm (LOC_OS03G04050-cb001) [°C],thermal shift delta Tm (LOC_OS03G12390-cb001) [°C],thermal shift delta Tm (LOC_OS03G27990-cb004) [°C],thermal shift delta Tm (LOC_OS03G50450-cb001) [°C],thermal shift delta Tm (LOC_OS03G50810-cb003) [°C],thermal shift delta Tm (LOC_OS04G35114-cb001) [°C],thermal shift delta Tm (LOC_OS04G38480-cb003) [°C],thermal shift delta Tm (LOC_OS04G41100-cb001) [°C]
CCN(CC)CCCCNc1ncc2cc(-c3cc(OC)cc(OC)c3)c(NC(=O)NC(C)(C)C)nc2n1,1.08,0.28,0.67,0.06,0.5,0.93,0.47,0.79,0.83,0.46
CN1CCN(c2cccc(Nc3nc4c(-c5ccc(S(C)(=O)=O)cc5)cccn4n3)c2)CC1,2.02,0.36,0.44,0.47,1.72,2.95,1.65,2.23,1.42,0.46
Cn1cc(/C=C2\C(=O)Nc3cccnc32)c2ccccc21,11.3,0.63,0.83,3.11,1.64,4,3.46,6.79,3.05,0.74
O=C(NOCC(O)CO)c1cc(Br)c(F)c(F)c1Nc1ccc(I)cc1F (stereo not given),-0.49,-0.06,0.63,0.93,0.15,0.19,0.19,0.09,1.04,3.8
CN1CCN(c2nc(C3=C(c4c[nH]c5ccccc45)C(=O)NC3=O)c3ccccc3n2)CC1 [Sotrastaurin],1.74,0.21,0.22,0.18,0.49,0.36,1.38,1.49,0.76,0.51
COc1cc2nccc(Oc3ccc(NC(=O)C4(C(=O)Nc5ccc(F)cc5)CC4)cc3)c2cc1OC [Cabozantinib malate (XL184)],0.86,0.27,0.7,0.1,0.34,0.45,0.59,0.52,1.59,0.69
N#Cc1c(Oc2ccc(F)c(NC(=O)Cc3cccc(C(F)(F)F)c3)c2)ccc2nc(NC(=O)C3CC3)sc12,1.08,0.54,0.5,0.15,0.31,0.4,0.5,0.45,1.92,0.42
COC1(c2sc3c(N4CCOCC4)nc(-c4cnc(N)nc4)nc3c2C)COC1,1.67,3.13,-0.01,0.74,0.96,4.14,0.91,2.13,1.11,0.5
COc1cc2ncnc(Oc3ccc(CC(=O)Nc4cnn(C(C)C)c4)cc3)c2cc1OC,0.54,0.74,0.53,0.37,0.19,0.01,0.5,2.1,1.49,0.32
CCC(=O)Nc1cccc(Oc2nc(Nc3ccc(N4CCN(C)CC4)cc3OC)ncc2Cl)c1,1.13,-0.03,0.41,2.35,0.56,0.69,1.06,0.8,1.83,0.39
CCS(=O)(=O)Nc1ccc2c(c1)/C(=C(/Nc1ccc(CN3CCCCC3)cc1)c1ccccc1)C(=O)N2 [Hesperadin],14.4,0.53,0.02,8.56,2.77,2.45,11.8,13.2,4.11,0.76
CNC(=O)c1cc(Oc2ccc(NC(=O)Nc3ccc(Cl)c(C(F)(F)F)c3)cc2)ccn1 [Sorafenib Tosylate],2.62,1.95,0.83,1.41,0.39,0.77,1.06,0.98,2.2,1.53
CCN1CCN(Cc2ccc(Nc3ncc(F)c(-c4cc(F)c5nc(C)n(C(C)C)c5c4)n3)nc2)CC1,3.28,0.25,0.17,1.39,0.47,0.16,2.97,2.79,1.91,5.62
COc1cc(N2CCC(N(C)C)CC2)ccc1Nc1ncc(Cl)c(Nc2ccccc2P(C)(C)=O)n1,2.58,0.23,0.53,10.9,2.49,0.35,5.58,4.67,3.65,0.61
N[C@@H]1CCCN(c2c(/C=C3\SC(=O)NC3=O)cccc2-c2ccccc2)C1,0.09,-0.11,0.23,-0.15,0.47,0.53,0.13,0.97,0.39,0.61
C#Cc1cccc(Nc2ncnc3cc4c(cc23)OCCOCCOCCO4)c1 [Icotinib],3.3,0.13,0.58,1.26,0.45,0.72,1.31,4.38,3.08,0.38
CS(=O)(=O)CCNCc1ccc(-c2ccc3ncnc(Nc4ccc(OCc5cccc(F)c5)c(Cl)c4)c3c2)o1 [Lapatinib],0.06,-0.31,0.53,1.17,0.47,1.2,1.16,2.03,3.11,0.92
COc1ccccc1-c1cc(Nc2cccc(CS(N)(=O)=O)c2)ncn1,3.96,0.61,0.43,0.77,0.57,0.51,0.56,1.63,2.33,0.8

Structure (SMILES),thermal shift delta Tm (LOC_OS02G45750-cb003) [°C],thermal shift delta Tm (LOC_OS02G54510-cb004) [°C],thermal shift delta Tm (LOC_OS03G04050-cb001) [°C],thermal shift delta Tm (LOC_OS03G12390-cb001) [°C],thermal shift delta Tm (LOC_OS03G27990-cb004) [°C],thermal shift delta Tm (LOC_OS03G50450-cb001) [°C],thermal shift delta Tm (LOC_OS03G50810-cb003) [°C],thermal shift delta Tm (LOC_OS04G35114-cb001) [°C],thermal shift delta Tm (LOC_OS04G38480-cb003) [°C],thermal shift delta Tm (LOC_OS04G41100-cb001) [°C]
O=C1c2ccc(Nc3ccc(F)cc3F)cc2CCc2ccc(OC[C@H](O)CO)cc21 [Skepinone-L],0.45,-0.21,-0.01,-0.61,0.11,0.06,-0.16,1.82,1.25,0.53
CN(C)C/C=C/C(=O)Nc1ccc(C(=O)Nc2cccc(Nc3ncc(Cl)c(-c4c[nH]c5ccccc45)n3)c2)cc1,6.63,2.87,0.82,10.8,4.72,5.94,5.98,1.96,4.69,1.76
COc1ccc(COc2ccc(Cc3cnc(N)nc3N)cc2OC)cc1,0.53,0.05,0.43,-0.14,0.29,0.04,0.55,0.34,1.41,0.24
C1=N/C2=N/c3ccc(OCCN4CCCC4)c(c3)COC/C=C/COCc3cccc(c3)C(=C1)N2 [Pacritinib (SB1518)],8.5,3.05,0.14,4.32,4.35,3.76,7.67,10.9,3.66,5.39
CN(C)CCCn1cc(C2=C(c3c[nH]c4ccccc34)C(=O)NC2=O)c2ccccc21,0.99,0.36,0.65,0.12,0.5,1.02,0.83,1.37,-0.32,0.65
CCOc1cc2ncc(C#N)c(Nc3ccc(F)c(Cl)c3)c2cc1NC(=O)/C=C/CN(C)C [Pelitinib (EKB-569)],4.93,0.37,0.32,0.42,3.2,0.73,1.15,5.5,0.56,0.56
O=c1cc(N2CCOCC2)oc2c1ccc1ccccc12,0.57,0.45,0.58,1.07,0.27,0.43,0.29,0.64,2.01,0.31
CC(C)(C)NC(=O)c1cncn1C1CCN(c2ccc(-c3nnc(C(F)(F)F)o3)cn2)CC1,0.9,0.27,0.48,-0.08,0.32,0.7,0.36,-0.3,1.43,0.3
O=C(c1ccc(Nc2nccc(-c3cc4ccccc4s3)n2)cc1)N1CCC(N2CCCC2)CC1 [IKK-16 (IKK Inhibitor VII)],6.42,1.74,0.22,2.55,4.05,1.23,5.04,5.32,3.88,4.91
O=S(=O)(NCCNC/C=C/c1ccc(Br)cc1)c1cccc2cnccc12,0.56,0.32,0.25,0.22,0.02,0.46,0.01,0.54,0.79,0.63
"CCCS(=O)(=O)Nc1ccc(F)c(C(=O)c2c[nH]c3ncc(-c4ccc(Cl)cc4)cc23)c1F [Vemurafenib (PLX4032, RG7204)]",9.27,1.86,0.64,4.44,0.69,1.54,2.6,4.48,4.49,0.68
COc1cc(OC)c(C=C2C(=O)Nc3ccccc32)c(OC)c1,-0.14,0.07,-0.08,-0.35,0.05,-0.29,-0.06,0.7,0.58,0.2
Oc1c2ccccc2c2c3c(cccc13)N=N2,8.26,0.51,0.73,5.6,3.39,2.66,2.79,6.42,2.04,1.69
Cc1[nH]c(/C=C2\C(=O)Nc3ccc(S(=O)(=O)Cc4c(Cl)cccc4Cl)cc32)c(C)c1C(=O)N1CCC[C@@H]1CN1CCCC1,0,0.51,0.3,4.07,0.43,0.47,0,7.26,2.55,0.74
CCc1cncnc1N1CCN(Cc2nc3ccc(C(F)(F)F)cc3[nH]2)CC1,0.59,0.3,0.39,-0.06,0.33,0.04,0.36,0.25,0.52,0.52
COc1cc2c(Oc3ccc4[nH]c(C)cc4c3F)ncnc2cc1OCCCN1CCCC1 [Cediranib (AZD2171)],1.17,-0.01,0.25,1.5,0.44,-0.12,2.04,5.53,0.23,0.71
O=C(Nc1cccc(C(F)(F)F)c1)c1cccc2cc(Oc3cc(CO)ncn3)ccc12,0.82,0.52,0.59,-0.09,0.52,0.11,0.03,0.55,1.4,0.37
Cn1cc(-c2ccc3ncc(Cc4ccc5ncccc5c4)n3n2)cn1,0.5,0.06,0.32,-0.22,0.07,0.05,0.44,2.6,1.45,0.07
